The nature of assay [1]: yeast TOR pathway RPL19A-GFP modulators, primary screen, cell-based, S. cerevisiae, multiplex flow cytometry (AID 1862).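 Also: lower values mimic rapamycin by blocking the RPL19A rise seen in DMSO cells.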 As to conditions: S. cerevisiae RPL19A-GFP strain, flow cytometry fluorescence, 3 h; at 10 µM; stronger effect = lower value. In general terms: A flow cytometer gives signals particle by particle.
Assay [2] can be described thus: modulators of MEP2-GFP levels in yeast, primary screen, S. cerevisiae, multiplex flow cytometry (AID 1867;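 active = GFP response, as percent of the DMSO control, above the screen-wide mean plus 3 SD, about 139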;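 also: median GFP channel fluorescence of barcode-gated MEP2-GFP cells measured by flow cytometry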). Particulars: S. cerevisiae MEP2-GFP strain, 3 h, at 10 µM, stronger effect = higher value, 100% means same as DMSO wells.
A short description of assay [3]: modulators of CIT2-GFP expression in yeast, primary screen, S. cerevisiae, GFP fusion, multiplex flow cytometry (AID 1870;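 active = percent response above a set limit, the screen-wide mean plus 3 SD, cut at about 130% in these data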;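 also: barcoded CIT2-GFP strain pooled with four other GFP strains with rapamycin as positive control; median GFP fluorescence per well over plate mean of DMSO wells so 100% = DMSO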). As to conditions: 3 h, at 10 µM, stronger effect = higher value.
The nature of assay [4]: modulators of LAP4-GFP expression in yeast, primary screen, S. cerevisiae, multiplex flow cytometry (AID 1873;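 active = GFP signal, as percent of the solvent control, above the screen mean plus 3 SD, about 149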). Particulars: 3 h, at 10 µM, stronger effect = higher value.
Assay [5] is described as follows: modulators of AGP1-GFP expression in yeast TOR pathway, primary screen, cell-based, multiplex flow cytometry, S. cerevisiae (AID 1887;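 active = GFP signal above the screen-wide mean plus 3 SD, that is over about 124.5% of the solvent control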;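 also: AGP1-GFP fusion strain of S. cerevisiae within a five-strain barcoded multiplex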). Particulars: 3 h, at 10 µM, stronger effect = higher value.
Assay [6] can be described thus: inhibitors of CD8+ T cell-vesicle binding, pilot screen, LFA-1/ICAM-1 modulator project, MLPCN validation set, flow cytometry (AID 2523;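 active = response below a set limit, under 55% cells CD8-positive and vesicle-bound, and CD8 cells' 90th-percentile brightness under 279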;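 as to vesicle binding response: mean PE anti-B7-1 fluorescence of CD8+ cells relative to row control; 100% = QL9-loaded vesicles with DMSO vehicle in the same plate row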). As to conditions: 2C mouse CD8+ T cells, at 7 µM, stronger effect = lower value; double positive events: measured here: CD8+/vesicle+ event percentage.
The target of assay [7] is Integrin beta-1 (Homo sapiens) + Integrin alpha-4 (Homo sapiens) (UniProt P13612+P05556). As to the kind of experiment: inhibition of HUTS-21 binding to VLA-4, pilot screen, VLA-4 allosteric modulator project, U937 cells, HUTS-21 mAb, flow cytometry, validation set (AID 2674;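 active = inhibition above 50%, about 3 SD of the validation set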;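 also: antibody binding induced by the VLA-4 ligand LDV present at three times its Kd; 0% = LDV ligand with antibody and no compound and 100% = antibody without LDV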). Particulars: HUTS-21 LIBS mAb binding, at 6.7 µM, stronger effect = higher value, binding induced by LDV ligand.

The nature of assay [8]: superoxide lowering in aged yeast cells, pilot screen, validation compound set (AID 2706;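 active = superoxide response below 65% of plate, a cut near 3 SD across the whole screen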;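 also: yeast exposed to compound for one week at 30 degrees C before staining; 100% = mean of all compound wells on the same plate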). As to conditions: S. cerevisiae aging, superoxide DHE fluorescence; at 10 µM; stronger effect = lower value.
Assay [9] addresses Beta-adrenergic receptor kinase 1 (Homo sapiens) (UniProt P25098). Kind of assay: GRK2 binders displacing RNA aptamer, biochemical, validation, human GRK2, bead flow cytometry (AID 488806;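 active = aptamer binding inhibition above 30%, about 3 SD of noise from non-fluorescent compounds; inactive = inhibition at or below 30%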). Particulars: bead-bound GRK2, FAM-aptamer displacement, at 10 µM, stronger effect = higher value.
Assay [10] deals with Beta-2 adrenergic receptor (Homo sapiens) (UniProt P07550). Kind of assay: beta2AR agonists driving receptor internalization, pilot screen, cell-based, FAP fluorogen, flow cytometry, validation set (AID 504459;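 active = percent response above 42, roughly 3 SD of non-fluorescent test compounds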;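 also: agonist-driven loss of surface beta2AR via internalization measured by FAP dye flow cytometry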). As to conditions: Am2.2-beta2AR cells, FAP surface receptor flow cytometry; at 10 µM; stronger effect = higher value.
For assay [11], the target named is AP-2 complex subunit beta (Homo sapiens) (UniProt P63010). Kind of assay: inhibitors of arrestin peptide binding to AP2, pilot screen, biochemical, validation set, GST-AP2 beads, flow cytometry (AID 504541;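 active = inhibition above 54%, about 3 SD of non-fluorescent compounds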;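 also: AP2 carries R879A mutation and is captured from E. coli lysate; bead-bound FITC arrestin peptide fluorescence measuring arrestin peptide binding to AP2; 0% = DMSO wells and 100% = excess unlabeled arrestin peptide control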). As to conditions: FITC arrestin peptide, at 10 µM, stronger effect = higher value, AP2 beta2 appendage fragment, R879A mutant.
Assay [12] in a line: yeast V-ATPase proton transport modulators, S. cerevisiae, pHLuorin, HTS validation (AID 504600; in the data active = response above about 15%;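 also: plate controls were DMSO for no effect and reference compound for full effect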). As to conditions: S. cerevisiae pHLuorin cytosolic pH, at 10 µM, stronger effect = higher value.
The test system of assay [13] is anti-desmoglein-3 scFv antibody binding to human DSG3. Kind of assay: inhibitors of anti-DSG3 scFv binding to DSG3, pilot screen, biochemical, validation compound set, bead-based, flow cytometry (AID 588368;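 active = binding below the plate cutoff, the plate median minus 3 SD, with a reading above zero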;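 also: signal is the median channel fluorescence of bead-bound GFP antibody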). Particulars: Protein G beads, DSG3-Fc, scFv-GFP binding, at 10 µM, stronger effect = lower value.
Assay [14] can be described thus: inhibitors of fungal efflux pumps CDR1, CDR2, MDR1, pilot screen, validation compound set, multiplex, phenotypic (AID 588506;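 active = efflux inhibition above 0.42, the validation set average plus 4 SD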;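 also: Nile Red retained in cells so higher fluorescence means more efflux inhibition; 0 = negative control wells and 1 = enniatin B 25 µM full block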). Particulars: S. cerevisiae pump-expressing triplex, Nile Red efflux flow cytometry; at 10 µM; stronger effect = higher value; the pumps come from Candida albicans.
Assay [15] has as its target ATP-binding cassette sub-family B member 6 (Homo sapiens) (UniProt Q9NP58). As to the kind of experiment: ABCB6 transporter inhibitors, pilot screen, K562-ABCB6 cells, flow cytometry, validation set (AID 588550;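 active = inhibition above the screen-wide mean plus 3 SD, about 51%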;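 also: 0% = DMSO wells and 100% = benzethonium chloride 70 µM positive control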). As to conditions: K562-ABCB6 porphyrin accumulation, 1 h, at 10 µM, stronger effect = higher value.
The nature of assay [16]: promoters of myeloid differentiation in arrested cells, primary screen, cell-based, GFP/MAC1 double positive, flow cytometry, validation set (AID 588685;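 active = differentiation response of at least 50%, scaled between solvent and reference control, from cells with both markers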;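 also: compound exposure lasts four days before antibody staining and flow analysis; 0% = DMSO wells and 100% = 5 µM fulvestrant positive control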). As to conditions: ER-HoxA9 marrow cells, stronger effect = higher value, normalized: vehicle 0, fulvestrant 100.

Molecules are shown by their SMILES. Results filed as inconclusive are left out. Activity calls are given as the source filed them. Rule as the data show it, unless noted: active = percent of DMSO control GFP below about 86%; inactive = the rest, inconclusive results apart.

ATP-binding cassette sub-family B member 6 (Homo sapiens), sequence (Q9NP58 whole entry, looked up): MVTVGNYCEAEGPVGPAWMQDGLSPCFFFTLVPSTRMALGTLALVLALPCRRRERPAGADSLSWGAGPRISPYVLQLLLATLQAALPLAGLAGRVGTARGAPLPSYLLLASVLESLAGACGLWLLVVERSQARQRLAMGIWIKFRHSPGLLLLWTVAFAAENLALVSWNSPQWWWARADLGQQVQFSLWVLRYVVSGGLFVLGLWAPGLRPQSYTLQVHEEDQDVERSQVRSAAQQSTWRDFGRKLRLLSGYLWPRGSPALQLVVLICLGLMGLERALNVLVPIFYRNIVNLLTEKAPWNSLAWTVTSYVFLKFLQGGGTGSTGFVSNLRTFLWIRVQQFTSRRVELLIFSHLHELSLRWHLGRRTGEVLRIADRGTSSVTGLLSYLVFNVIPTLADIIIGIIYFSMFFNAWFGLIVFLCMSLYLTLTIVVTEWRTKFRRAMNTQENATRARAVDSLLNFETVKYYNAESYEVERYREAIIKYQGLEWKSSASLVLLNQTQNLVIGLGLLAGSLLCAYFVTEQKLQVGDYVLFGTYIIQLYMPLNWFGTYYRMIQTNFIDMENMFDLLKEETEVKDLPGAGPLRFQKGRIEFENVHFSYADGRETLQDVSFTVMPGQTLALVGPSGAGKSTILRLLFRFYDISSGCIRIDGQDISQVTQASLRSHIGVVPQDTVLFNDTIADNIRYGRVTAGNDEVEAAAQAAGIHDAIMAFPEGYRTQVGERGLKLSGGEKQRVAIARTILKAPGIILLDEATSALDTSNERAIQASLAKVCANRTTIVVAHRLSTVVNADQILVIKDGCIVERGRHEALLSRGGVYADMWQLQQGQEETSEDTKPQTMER
AP-2 complex subunit beta (Homo sapiens), sequence (P63010 whole entry, looked up, the tested form may be a part, one chain of several): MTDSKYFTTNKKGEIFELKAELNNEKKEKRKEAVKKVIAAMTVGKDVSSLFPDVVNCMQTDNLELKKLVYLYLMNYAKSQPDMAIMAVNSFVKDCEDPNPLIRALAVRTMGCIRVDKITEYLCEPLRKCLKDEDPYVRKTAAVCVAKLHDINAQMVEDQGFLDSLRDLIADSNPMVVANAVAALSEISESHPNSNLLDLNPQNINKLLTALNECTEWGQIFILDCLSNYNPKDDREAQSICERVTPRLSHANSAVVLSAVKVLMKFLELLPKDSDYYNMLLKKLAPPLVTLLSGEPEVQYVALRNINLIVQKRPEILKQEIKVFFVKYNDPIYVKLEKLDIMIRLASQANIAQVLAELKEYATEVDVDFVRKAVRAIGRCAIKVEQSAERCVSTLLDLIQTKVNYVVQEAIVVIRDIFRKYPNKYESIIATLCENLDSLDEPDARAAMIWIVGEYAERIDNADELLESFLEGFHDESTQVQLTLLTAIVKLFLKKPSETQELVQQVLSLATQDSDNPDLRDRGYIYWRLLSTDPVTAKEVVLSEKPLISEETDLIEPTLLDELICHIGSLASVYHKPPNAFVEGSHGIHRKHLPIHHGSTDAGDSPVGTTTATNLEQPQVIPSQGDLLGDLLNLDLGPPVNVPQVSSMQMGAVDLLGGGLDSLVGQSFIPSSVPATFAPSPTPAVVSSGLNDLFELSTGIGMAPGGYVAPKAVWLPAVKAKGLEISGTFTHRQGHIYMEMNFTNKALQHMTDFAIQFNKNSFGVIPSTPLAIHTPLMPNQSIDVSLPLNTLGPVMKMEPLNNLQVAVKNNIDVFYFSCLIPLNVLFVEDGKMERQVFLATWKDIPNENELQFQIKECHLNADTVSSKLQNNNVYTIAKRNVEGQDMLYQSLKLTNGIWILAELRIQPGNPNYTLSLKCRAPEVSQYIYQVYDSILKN
Integrin beta-1 (Homo sapiens) + Integrin alpha-4 (Homo sapiens), sequence (P05556 whole entry, looked up): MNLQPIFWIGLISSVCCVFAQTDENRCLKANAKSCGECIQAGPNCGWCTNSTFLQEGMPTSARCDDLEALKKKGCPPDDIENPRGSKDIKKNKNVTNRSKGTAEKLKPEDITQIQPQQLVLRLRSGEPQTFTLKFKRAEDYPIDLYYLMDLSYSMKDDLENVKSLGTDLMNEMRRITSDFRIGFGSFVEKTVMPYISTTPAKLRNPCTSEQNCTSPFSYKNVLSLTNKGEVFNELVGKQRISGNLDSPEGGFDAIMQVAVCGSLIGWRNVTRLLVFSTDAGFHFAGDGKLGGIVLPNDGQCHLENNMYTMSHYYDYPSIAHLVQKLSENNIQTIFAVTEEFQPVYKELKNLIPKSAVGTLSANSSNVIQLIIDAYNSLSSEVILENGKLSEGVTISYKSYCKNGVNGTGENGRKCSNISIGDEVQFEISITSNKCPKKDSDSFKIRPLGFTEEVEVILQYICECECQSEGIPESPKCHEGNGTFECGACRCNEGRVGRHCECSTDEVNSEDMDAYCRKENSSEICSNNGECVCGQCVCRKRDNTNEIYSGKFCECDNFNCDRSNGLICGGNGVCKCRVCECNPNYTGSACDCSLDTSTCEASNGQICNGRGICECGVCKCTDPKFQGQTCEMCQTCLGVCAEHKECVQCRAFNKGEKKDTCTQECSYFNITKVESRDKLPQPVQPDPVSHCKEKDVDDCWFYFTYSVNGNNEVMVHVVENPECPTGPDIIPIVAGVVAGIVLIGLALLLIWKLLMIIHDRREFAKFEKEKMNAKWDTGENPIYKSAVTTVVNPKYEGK
Integrin beta-1 (Homo sapiens) + Integrin alpha-4 (Homo sapiens), sequence (P13612 whole entry, looked up): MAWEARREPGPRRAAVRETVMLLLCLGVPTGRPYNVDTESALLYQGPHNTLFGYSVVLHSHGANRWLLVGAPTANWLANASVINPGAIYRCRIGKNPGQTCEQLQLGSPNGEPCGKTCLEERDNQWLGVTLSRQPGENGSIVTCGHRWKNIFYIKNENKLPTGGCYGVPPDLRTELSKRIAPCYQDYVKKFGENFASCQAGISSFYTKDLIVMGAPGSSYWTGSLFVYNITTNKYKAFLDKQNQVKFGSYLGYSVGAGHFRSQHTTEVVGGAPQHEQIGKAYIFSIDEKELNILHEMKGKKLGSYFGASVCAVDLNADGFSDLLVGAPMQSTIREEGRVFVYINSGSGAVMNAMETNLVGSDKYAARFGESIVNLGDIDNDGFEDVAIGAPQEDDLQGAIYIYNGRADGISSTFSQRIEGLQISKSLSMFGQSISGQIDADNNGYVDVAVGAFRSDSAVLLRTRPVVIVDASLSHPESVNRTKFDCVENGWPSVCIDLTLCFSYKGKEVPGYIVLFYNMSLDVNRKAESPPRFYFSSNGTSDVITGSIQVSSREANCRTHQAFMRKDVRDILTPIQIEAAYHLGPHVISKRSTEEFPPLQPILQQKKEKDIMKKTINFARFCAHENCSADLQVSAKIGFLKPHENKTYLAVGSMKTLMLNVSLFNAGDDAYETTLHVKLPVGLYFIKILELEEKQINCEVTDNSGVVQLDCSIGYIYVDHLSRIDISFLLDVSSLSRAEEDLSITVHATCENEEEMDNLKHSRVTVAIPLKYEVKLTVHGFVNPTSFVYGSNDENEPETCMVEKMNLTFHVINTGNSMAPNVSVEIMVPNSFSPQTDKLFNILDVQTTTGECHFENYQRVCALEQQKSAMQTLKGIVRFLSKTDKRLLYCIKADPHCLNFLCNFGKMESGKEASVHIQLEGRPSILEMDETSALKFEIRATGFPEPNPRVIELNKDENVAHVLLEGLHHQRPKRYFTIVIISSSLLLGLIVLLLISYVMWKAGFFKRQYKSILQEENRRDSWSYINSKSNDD
Beta-adrenergic receptor kinase 1 (Homo sapiens), sequence (P25098 whole entry, looked up): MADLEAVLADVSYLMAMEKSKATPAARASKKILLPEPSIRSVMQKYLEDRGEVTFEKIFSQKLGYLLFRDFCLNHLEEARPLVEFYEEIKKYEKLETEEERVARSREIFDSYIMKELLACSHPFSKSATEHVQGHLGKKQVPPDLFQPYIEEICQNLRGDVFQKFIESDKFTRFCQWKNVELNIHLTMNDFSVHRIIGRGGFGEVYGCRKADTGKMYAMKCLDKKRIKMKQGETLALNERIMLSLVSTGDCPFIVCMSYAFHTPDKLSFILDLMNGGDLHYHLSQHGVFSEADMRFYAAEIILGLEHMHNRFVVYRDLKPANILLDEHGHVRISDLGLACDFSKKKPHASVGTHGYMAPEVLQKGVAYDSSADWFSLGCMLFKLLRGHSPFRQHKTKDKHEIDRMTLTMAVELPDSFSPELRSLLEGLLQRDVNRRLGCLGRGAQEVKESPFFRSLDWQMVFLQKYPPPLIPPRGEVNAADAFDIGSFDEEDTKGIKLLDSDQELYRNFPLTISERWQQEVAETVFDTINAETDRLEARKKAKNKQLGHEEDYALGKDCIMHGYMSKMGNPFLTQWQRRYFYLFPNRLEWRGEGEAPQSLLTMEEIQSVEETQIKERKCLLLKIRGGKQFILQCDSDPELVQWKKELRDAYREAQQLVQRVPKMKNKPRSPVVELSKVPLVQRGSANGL
Beta-2 adrenergic receptor (Homo sapiens), sequence (P07550 whole entry, looked up): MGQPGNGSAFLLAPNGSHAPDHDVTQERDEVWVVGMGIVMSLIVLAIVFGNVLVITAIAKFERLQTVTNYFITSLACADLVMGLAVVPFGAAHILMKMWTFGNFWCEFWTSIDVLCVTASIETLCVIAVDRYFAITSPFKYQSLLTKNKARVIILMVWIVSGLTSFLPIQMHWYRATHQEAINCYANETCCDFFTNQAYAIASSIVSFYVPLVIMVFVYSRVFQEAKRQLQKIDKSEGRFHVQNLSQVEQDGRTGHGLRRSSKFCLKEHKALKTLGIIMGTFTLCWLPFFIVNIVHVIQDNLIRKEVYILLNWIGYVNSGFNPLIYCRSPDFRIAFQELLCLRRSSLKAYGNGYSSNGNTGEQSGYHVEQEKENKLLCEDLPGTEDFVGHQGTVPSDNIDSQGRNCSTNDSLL

One may read the inhibition as the drop in the measured response relative to a control, in per cent. With `O=C(O)CCCCCN1C(=O)C(=O)/C(=C(/O)c2ccccc2)C1c1ccccc1` (stereo not drawn), the percent of DMSO control GFP in assay [1] was 99.5% (inactive). Moreover, the values for the GFP response vs DMSO in assay [2] and in assay [4] were 97.4% (inactive) and 119% (inactive), respectively. Further, the percent response of DMSO control in [3] is 98.6% (inactive). In addition, the GFP response, % of DMSO in [5] was 102% (inactive). Further, the double positive events in [6] came out at 63.1%. For the same compound, in assay [6], the vesicle binding response was 212% (inactive). For the same compound, the inhibition in [7] is -5.89% (inactive); in assay [11], -10.9% (inactive); in assay [15], 7% (inactive). Besides, the superoxide response (% of plate) in [8] is 103% (inactive). Further, the aptamer binding inhibition in [9] was 7% (inactive). For the same compound, the figures for the response in assay [10] and in assay [12] were -2.6% (inactive) and -1.69% (inactive), respectively. The binding (% of control) in [13] was 98% (inactive). Besides, in assay [14], the efflux inhibition (fraction of control) is -0.06 (inactive). The differentiation response in [16] was 7.2% (inactive).
For `N/C(=N\OC(=O)/C=C/c1ccccc1)c1ccc(Br)cc1`, in assay [1], the percent of DMSO control GFP was 103% (inactive). Further, the GFP response vs DMSO in assay [2] was 106% (inactive); in assay [4], 101% (inactive). Moreover, the percent response of DMSO control in assay [3] was 107% (inactive). Besides, the GFP response, % of DMSO in assay [5] is 94.2% (inactive). In addition, in assay [6], the double positive events was determined as 65%. The vesicle binding response in [6] was 195% (inactive). Further, the inhibition in assay [7] was -3.57% (inactive); in assay [11], 40.4% (inactive); in [15], 13% (inactive). The superoxide response (% of plate) in assay [8] is 107% (inactive). Also, the aptamer binding inhibition in assay [9] is 3% (inactive). Moreover, the response in [10] was 0.58% (inactive); in assay [12], -3.5% (inactive). Also, the binding (% of control) in assay [13] is 100% (inactive). In addition, in assay [14], the efflux inhibition (fraction of control) was -0.01 (inactive). For the same compound, the differentiation response in assay [16] was -3.67% (inactive).
With `CCc1ccc(CN(C)Cc2nc(Cc3ccccc3)no2)nc1`, in assay [1], the percent of DMSO control GFP is 105% (inactive). Further, the results for the GFP response vs DMSO in assay [2] and in [4] were 99.6% (inactive) and 112% (inactive), respectively. Also, the percent response of DMSO control in assay [3] is 103% (inactive). Besides, in assay [5], the GFP response, % of DMSO was 112% (inactive). Besides, the double positive events in assay [6] turned out to be 59.8%. Also, the vesicle binding response in assay [6] was 160% (inactive). The inhibition in assay [7] was 0.59% (inactive); in [11], 1.57% (inactive); in assay [15], -5% (inactive). Besides, the superoxide response (% of plate) in assay [8] was 101% (inactive). Besides, the aptamer binding inhibition in assay [9] is 4% (inactive). Further, the response in [10] was -25% (inactive); in [12], -11.6% (inactive). In assay [13], the binding (% of control) was 97.3% (inactive). In addition, the efflux inhibition (fraction of control) in [14] was -0.04 (inactive). In addition, the differentiation response in [16] is 14.7% (inactive).
`O=C(COc1ccccc1)Nc1ccc2c(c1)C(=O)N(CC1CCCO1)C2=O` (stereo not drawn): the percent of DMSO control GFP in assay [1] was 100% (inactive). The GFP response vs DMSO in assay [2] is 102% (inactive); in [4] it was 113% (inactive). In addition, the percent response of DMSO control in [3] was 102% (inactive). Besides, in [5], the GFP response, % of DMSO is 106% (inactive). In addition, in assay [6], the double positive events was 61.5%. For the same compound, the vesicle binding response in [6] was 179% (inactive). Besides, the inhibition was 13.7% (inactive) in assay [7], 4.36% (inactive) in assay [11] and -12% (inactive) in assay [15]. In assay [8], the superoxide response (% of plate) was 110% (inactive). The aptamer binding inhibition in assay [9] was 3% (inactive). In addition, the results for the response in assay [10] and in [12] were 3.99% (inactive) and -0.92% (inactive), respectively. The binding (% of control) in [13] was 100% (inactive). Besides, the efflux inhibition (fraction of control) in assay [14] is 0.47 (active). In addition, the differentiation response in [16] is -8.96% (inactive).

Source of the values: PubChem BioAssay.
